# Tgondii IFNg – T. gondii growth inhibition under IFN-gamma | Toxoplasma gondii growth in IFN-gamma-treated host cells; stronger effect = lower value | activity change, negative = inhibition, % (concentration not given with the values) | AID 1259416 | 3.8% of 69,000 active; in the data active = activity change below about -70%, passing the limit was not always enough;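 also: host cells are HeLa cells infected with Toxoplasma gondii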
# An asterisk follows results filed as active; i = inactive; ! = repeats disagree. The sample as a whole holds a higher share of hits than the screen did.
SMILES,Tgondii IFNg
COc1ccc(CNc2nc(-c3ccc(OC)cc3)nc3ccccc23)cc1,-42.1
CCC(=O)N1CC[C@H](OCc2ccncc2)[C@@H](Cc2ccccc2)C1,-6.1
COC(=O)[C@@H]1C[C@H](NC(=O)c2ccc(C)c(-n3cccc3)c2)CN1C,14.3
OCC1(CCc2ccccc2)CCN(c2ccc3ccccc3n2)CC1,-77.4*
O=C(c1nc(-c2cccc(F)c2)n2c1CCCCC2)N1CCCCCC1,-87.5*
COc1ccccc1-c1ccc2c(c1)[C@H]1[C@H](CCN1C(=O)C1CCC1)[C@@H](CO)N2,-76.3*
O=C1c2c(O)ccc(O)c2C(=O)c2c(NCCNCCO)ccc(NCCNCCO)c21,-88.3*
Cn1nc(CNc2ncccn2)c2c1CNCC2,2.1
Nc1nc(N)nc(-c2ccccc2C(F)(F)F)n1,-19.0
Cn1cc(C[C@H]2[C@H](O)CCN2C(=O)c2ccc[nH]2)cn1,-2.4
Cc1oc(-c2ccc(C(=O)NCc3cccc(F)c3)cc2)nc1CN1CCc2ccccc21,-42.9
CCOc1ccccc1C(=O)NCCc1csc(-c2ccc(Cl)cc2)n1,-79.5*
CS(=O)(=O)N1CCC2(c3ccccc3)CCN(C(=O)C3CC3)CC12 (stereo not drawn),-8.5
O=C(CN1C(=O)CCc2cc(S(=O)(=O)N3CCCC3)ccc21)Nc1cccc(F)c1,-18.6
CN1CC(=O)N(c2cnn(C)c2)CC12CCN(C(=O)c1cnccn1)C2 (stereo not drawn),6.3
CCN(CC)c1ncnc2c1cnn2CC(=O)NCc1cccc(OC)c1,84.1
CC(C)CN1CC2(CCN(C(=O)C3CCC(=O)N3)CC2)COc2ccccc2S1(=O)=O (stereo not drawn),76.5
CCN(CC)C(=O)CC1CC2(CCN(S(=O)(=O)CC)CC2)Oc2ccccc21 (stereo not drawn),-1.2
OC(Cn1c(=NC2CCCCC2)sc2ccccc21)c1ccccc1 (stereo not drawn),-72.0*
COc1ccc(Oc2ccc(NC(=O)Nc3ccc(SC(F)(F)F)cc3)cn2)cc1,-87.6*
COc1ccc(CC(=O)N2CCc3ncnc(NC4CC4)c3CC2)cc1,-69.0
O=C(NCc1ccccc1)c1c(O)c2cccnc2n(-c2ccc(F)cc2)c1=O,74.8
CC(=O)N1CCc2c(nc(C3CCCN3C(=O)Cc3ccccc3)[nH]c2=O)C1 (stereo not drawn),6.0
Cc1nc(CN(C)C(=O)C2CCCN(c3ccccn3)C2)no1 (stereo not drawn),6.3
COc1ccc2c(c1)C=C(CN1CCC(c3cc(-c4cncnc4)cc(C)n3)CC1)CO2,-7.7
SMILES,Tgondii IFNg
N#Cc1ccc(-c2ccc3c(c2)[C@H]2[C@H](CCN2C(=O)C2CCCCC2)[C@H](CO)N3)cc1,-31.4
CSc1scc(-c2ccc(Cl)cc2)c1C#N,-90.9*
CCCC(=O)Nc1ccc2c(c1)CCC(=O)N2CCC,58.9
COc1ccc(-c2cn3cc(C)ccc3n2)cc1,317.0
Cn1cnc(S(=O)(=O)N2CCCC(N)CC2)c1 (stereo not drawn),-1.3
CC1CCCN(C(=O)c2nc(-c3ccc(Cl)cc3)n3c2CCCCC3)C1 (stereo not drawn),-96.6*
CCN(CC)c1ncnc2c1cnn2CC(=O)NCc1ccc(C)cc1,-85.8*
CCOC(=O)C1CCN(C(=O)c2nn(-c3ccccc3)nc2C)CC1,-4.9
Cc1ccc(-c2nc(Cn3nnc(C(=O)NCc4ccc(Br)cc4)c3C)c(C)o2)cc1,-68.1
Cc1ccc(-c2cc(-c3ccccc3)nc(-c3ccccc3)c2)cc1,-68.9
C[C@H](CO)N1C[C@H](C)[C@@H](CN(C)C(=O)c2ccccc2)Oc2ncc(C#Cc3ccccc3)cc2C1=O,-88.2*
CNC(=O)[C@@H]1CC2CN(S(=O)(=O)c3ccc(C)c(F)c3)CC2N1C (stereo partly drawn),-92.9*
COC(=O)c1cnc(NN2C(=O)CCC2=O)nc1C(F)(F)F,65.3
N#CCN1CCC2(CC1)CC(C(=O)N1CCOCC1)c1ccccc12 (stereo not drawn),7.2
N#CCN1CCOC2(CCN(C(=O)c3ccsc3)CC2)c2ccccc21,33.3
Cc1nnnn1CCCN1CCC2(C1)CN(C)C(=O)O2 (stereo not drawn),7.1
Cc1nc(-c2ccc(Cl)cc2)sc1CCNC(=O)COc1ccccc1F,17.4
O=C(CCn1nnc2ccccc21)NCc1cnn2ccccc12,-3.2
CCOc1cc(CNC(=O)c2nc(N3CCOCC3)c3ccccc3n2)ccc1OC,-20.1
COc1ccc(OC)c(C(c2nnnn2Cc2ccccc2)N2CCc3ccccc3C2)c1 (stereo not drawn),-29.3
COCc1ncc(CN2CCN(c3nccc4ccccc34)CC2)cn1,5.4
Cc1[nH]n(-c2ccccc2)c(=O)c1N=Nc1c(C)n(C)n(-c2ccccc2)c1=O,-92.5*
CCCc1nc(NCc2cc(-c3ccccc3)n[nH]2)c2cnn(C)c2n1,-82.6*
Cn1ccc2c(-c3ncc(F)c(N4CCOCC4)n3)ccnc21,145.4
O=C1NC(=O)C(Cc2ccccc2F)(C2CCNCC2)N1 (stereo not drawn),-2.5
SMILES,Tgondii IFNg
COc1ccc(C)cc1NC(=O)c1nc(Nc2ccc(C)cc2)c2ccccc2n1,-12.5
Cc1nnc(-c2ccc(C(C)N3CCCCC3)cc2)s1 (stereo not drawn),0.7
Cc1[nH]c2c(CN3CCC(CNS(C)(=O)=O)C3)cccc2c1C (stereo not drawn),53.9
Cc1nn(CC(=O)NCC(C)C)c(=O)c2nc(-c3ccccc3)sc12,72.6
CC(C)(Oc1ccc2c(c1)CCC2)C(=O)NC1C=CS(=O)(=O)C1 (stereo not drawn),5.5
COc1ccc(-c2nc(CCNC(=O)c3ccccc3Br)cs2)cc1,i
CC(=O)SC1CC2=CC(=O)CCC2(C)C2CCC3(C)C(CCC34CCC(=O)O4)C12 (stereo not drawn),-24.8
CC(C)c1ccc(S(=O)(=O)c2cnc(N3CCC(C(N)=O)(N4CCCCC4)CC3)nc2N)cc1,26.9
Cc1cccc(N2CCN(C(=O)c3ccc(-c4csc(C5CC5)n4)cc3)CC2)c1C,12.8
O=C(NCC1=CCCCC1)c1ccccc1-c1ncc[nH]1,-1.6
COCC(=O)N1CCCn2c(nc(CN3CCCC3)cc2=O)C1,-4.0
CC(C)=CCC[C@](C)(O)[C@H]1CC[C@]2(C)[C@@H]1[C@H](O)C[C@@H]1[C@@]3(C)CC[C@H](O)C(C)(C)[C@@H]3[C@@H](O)C[C@]12C,4.4
C[C@H](CO)N1C[C@H](C)[C@H](CN(C)C(=O)c2ccncc2)OCCCC[C@H](C)Oc2ccc(NS(=O)(=O)c3cccs3)cc2C1=O,-46.6
O=C(O)CCCc1nc(-c2cccnc2)no1,-2.8
CCN(CC)c1ncnc2c1cnn2CC(=O)NCc1ccc(F)cc1,-94.0*
CC1CCc2cc(F)ccc2N1C(=O)c1cc2cccnc2n(Cc2ccccc2F)c1=O (stereo not drawn),-28.1
c1ccc(-c2nn3c(c2-c2ccnc4cc(OCCN5CCOCC5)ccc24)CCC3)nc1,-77.8*
COc1ccc(C2CCCN2C(=O)c2[nH]c3ccc(OC)cc3c2C)cc1 (stereo not drawn),12.6
O=C(COc1ccc(F)cc1)OCCN1CCOCC1,13.1
CCc1ncc2c(n1)CN(C(=O)CSc1ncn[nH]1)C2,-9.9
